Screening results (PubChem)
LASV entry inh = qHTS for Inhibitors of binding or entry into cells for Lassa Virus | Lassa virus pseudotyped entry inhibition, cell-based qHTS | AID 720533, 2013 | Potency, µM (top dose mostly 49.2 µM), most hits filed as inhibitors | actives 4.1% (n = 18,000)
Marburg entry = qHTS for Inhibitors of binding or entry into cells for Marburg Virus; actives 6.5% (n = 18,000); Marburg virus pseudotype entry/binding inhibition, cell-based; Potency, µM (series often up to 49.2 µM), actives largely listed as inhibitors; AID 720532, 2013
Large screens that a line does not name were inactive; ! = a repeat was not active. Only some compounds are listed: those with a hit (about 8.6% of all), similar ones and a draw of the others. Calls follow the shape of the full dose curve; tested in HEK293 cells.

CCCCC/C=C\C=C\C(O)CCCCCCCC(=O)O (centres undefined)	none
C[C@H](NC(=O)N1CCc2nc(COc3ccccc3)c3c(c2C1)CO[C@@H](C)C3)c1ccccc1	none
CCCCN(CCCC)CCCOC(=O)c1ccc(N)cc1	LASV entry inh inconclusive, Marburg entry 22.4µM!
COc1ccccc1CCc1nc2ccccc2n1C1CCN(C(=O)c2cn3ccsc3n2)CC1	none
O=C(O)Cc1cn(-c2ccccc2)nc1-c1ccc(Cl)cc1	none
CC(C)c1c(O)ccc2c1CCC1[C@@](C)(CO)CCC[C@@]21C (some centres undefined)	LASV entry inh inconclusive
COc1ccc(NC(=O)OCCN2CCN(Cc3ccccc3)CCC2=O)cc1	none
COC(=O)C1=C(C(=O)OC)[C@@H]2N(C)c3ccccc3[C@@]23CCC(=O)N(Cc2ccc4c(c2)OCO4)C3=N1	Marburg entry inconclusive
C#CCCOC(=O)N1C2=NC(C(=O)OC)=C(C(=O)OC)[C@@H]3N(C)c4ccccc4[C@]23C[C@H]1C(=O)OC	none (no result: LASV entry inh)
CC1=CC[C@@H](COc2ccccc2)O[C@@]2(C1)C(=O)Nc1cccc(Br)c12	none
COc1cccc(CN2CCC3(CCC(CNC(=O)c4ccccc4)O3)CC2)c1 (centres undefined)	none
CO[C@@H]1[C@@H](OC)[C@H](C)[C@@](O)(CC(=O)O)O[C@H]1[C@H](C)[C@H]1O[C@@]2(CC[C@@](C)([C@H]3CC[C@@](C)([C@@H]4O[C@@H]([C@H]5O[C@](C)(O)[C@H](C)C[C@@H]5C)C[C@@H]4OC4C[C@H](OC)[C@@H](OC)[C@H](C)O4)O3)O2)C[C@H](O)[C@H]1C (some centres undefined)	LASV entry inh 1µM, Marburg entry inconclusive
COC(=O)c1cc(CNC(=O)c2cccc(N(C)C)c2)cc(NC(=O)c2ccccc2Cl)c1	none
Cc1ccc2c(c1)CN(CCNC(=O)c1cc3ccccc3oc1=O)CC(C)O2 (centres undefined)	none
CNC(=O)c1cc(Oc2ccc(NC(=O)Nc3ccc(Cl)c(C(F)(F)F)c3)cc2)ccn1	LASV entry inh 7.9µM, Marburg entry 13µM
Nc1ccc(CCNc2ncnc3c2ncn3C2OC(CO)C(O)C2O)cc1 (centres undefined)	none
COc1ccc2cc3[n+](cc2c1OC)CCc1cc2c(cc1-3)OCO2	LASV entry inh 11µM!, Marburg entry 10µM!
C=CCN1CC[C@@]23c4c5ccc(O)c4O[C@H]2/C(=N\N=C2/CC[C@@]4(O)[C@H]6Cc7ccc(O)c8c7[C@@]4(CCN6CC=C)[C@@H]2O8)CC[C@]3(O)[C@@H]1C5	Marburg entry inconclusive
CCN(CC)CCNC(=O)COc1ccc(Cl)cc1	none
CC(=O)OC1CC2C(C)(C)C(O)CC(O)[C@@]2(C)C2CC[C@@]3(C)C(=CC(=O)OC3c3ccoc3)[C@]12C (some centres undefined)	none
CC1(C)C(=O)C=C[C@@]2(C)C1=C(O)C(=O)[C@@]1(C)C2CC[C@@]2(C)C(c3ccoc3)C[C@H]3O[C@@]321 (some centres undefined)	LASV entry inh 11.2µM, Marburg entry 5.01µM
COc1ccc2ncn(-c3cc(OC(C)c4ccccc4Cl)c(C(N)=O)s3)c2c1 (centres undefined)	LASV entry inh inconclusive, Marburg entry 0.32µM
C[C@]12CC[C@H](OS(=O)(=O)O)CC1=CC[C@@H]1[C@@H]2CC[C@]2(C)C(=O)CC[C@@H]12	none
CCN(CC)CCOC(=O)C1(c2ccc([N+](=O)[O-])cc2)CCCC1	Marburg entry inconclusive
COc1ccccc1N1CCN(CCCCN2C(=O)CCC2=O)CC1	none
C[C@@H]1O[C@@H](O[C@@H]2C=C3CC[C@@H]4[C@H](CC[C@]5(C)[C@@H](c6ccc(=O)oc6)CC[C@]45O)[C@@]3(C)CC2)[C@H](O)[C@H](O)[C@H]1O	LASV entry inh 1µM, Marburg entry inconclusive
COc1cccc(Cc2nc3cccnc3n2C2CCN(Cc3ccc(C)s3)CC2)c1	none
COc1cc(OC)c2cc(-c3ccncc3)cnc2c1	none
CCN(CC)CCOc1ccc(C(O)(Cc2ccc(Cl)cc2)c2ccc(C)cc2)cc1 (centres undefined)	LASV entry inh 25µM, Marburg entry 3.5µM
COc1cccc([C@@H]2Oc3ccc(Br)cc3C[C@@H]2OC(=O)Nc2cc(OC)c(OC)c(OC)c2)c1	none
CCC(=O)O[C@H]1[C@@H](N2CCCCC2)C[C@H]2[C@@H]3CC[C@H]4C[C@H](OC(C)=O)[C@@H](N5CCCCC5)C[C@]4(C)[C@H]3CC[C@@]21C	LASV entry inh inconclusive, Marburg entry 3.55µM
CC(=O)c1ccc(-c2c(C)cc3oc(=O)cc(-c4ccccc4)c3c2C)cc1	LASV entry inh inconclusive
Cc1c(N(C)C)c(=O)n(-c2ccccc2)n1C	none
C/C1=C2N=C(/C=C3N=C(/C(C)=C4\[N-]C(C(CC(N)=O)C4(C)CCC(=O)NCC(C)OP(=O)([O-])OC4C(CO)OC(n5cnc6cc(C)c(C)cc65)C4O)C4(C)N=C1C(CCC(N)=O)C4(C)CC(N)=O)C(CCC(N)=O)C\3(C)C)C(CCC(N)=O)C/2(C)CC(N)=O.[CH3-].[Co+3] (centres undefined)	LASV entry inh 2.5µM, Marburg entry 3.2µM
CC[C@H]1OC(=O)[C@H](C)[C@@H](O[C@H]2C[C@@](C)(OC)[C@@H](O)[C@H](C)O2)[C@H](C)[C@@H](O[C@@H]2O[C@H](C)C[C@H](N(C)C)[C@H]2O)[C@](C)(O)C[C@@H](C)CN(C)[C@H](C)[C@@H](O)[C@]1(C)O	LASV entry inh inconclusive, Marburg entry 2.8µM
CC(C)ON(C(C(=O)NO)C(C)C)S(=O)(=O)c1ccc(-c2ccccc2)cc1 (centres undefined)	LASV entry inh 6.3µM, Marburg entry 6.3µM
COc1ccccc1C1CN(Cc2cccc(OCCO)c2)Cc2ccccc2O1 (centres undefined)	none
Cc1cc2c(c(-c3cnccn3)c1)OC(CNC(=O)C1CCCN(C)C1)C2 (centres undefined)	Marburg entry inconclusive
O=C(O)/C=C\C(=O)O	none
Cc1cccc2cc(CN(CC3CCCO3)C(=O)c3ccccc3F)c(N(C)C)nc12 (centres undefined)	none
CC(C)=CCCC1(C)C=Cc2c(O)c3c(c(CC=C(C)C)c2O1)OC12C(=CC4CC1C(C)(C)OC2(C/C=C(/C)C(=O)O)C4O)C3=O (centres undefined)	LASV entry inh 4.47µM, Marburg entry 3.55µM
COc1cc2ncnc(Nc3ccc4c(cnn4Cc4ccccc4)c3)c2cc1OC	Marburg entry inconclusive
C[C@@]12CC[C@H](O)C[C@@H]1CC[C@H]1[C@@H]2C[C@@H](O)[C@]2(C)[C@@H](C3=CC(=O)OC3)CC[C@]12O	LASV entry inh 3.5µM, Marburg entry 1.4µM
CC[C@H](C)[C@@H](NC(=O)O[C@@H]1C(=O)c2cc(Br)ccc2O[C@H]1c1ccc2c(c1)OCO2)C(=O)OC	none
COc1cc(/C=C/C(=O)O)cc(OC)c1OC	none
c1ccc(C(O[C@H]2CCCN(CCc3ccc4c(c3)OCO4)C2)c2ccccc2)cc1	Marburg entry inconclusive
C=C1C(=O)O[C@H]2[C@H]1CC/C(C)=C\CC[C@@]1(C)O[C@@H]21	LASV entry inh 7.9µM, Marburg entry 14µM
CO[C@H](C(=O)[C@@H](O)[C@@H](C)O)C1Cc2cc3cc(O[C@H]4C[C@@H](O[C@H]5C[C@@H](O)[C@H](O)[C@@H](C)O5)[C@@H](O)[C@@H](C)O4)c(C)c(O)c3c(O)c2C(=O)[C@H]1O[C@H]1C[C@@H](O[C@H]2C[C@@H](O[C@H]3C[C@](C)(O)[C@H](O)[C@@H](C)O3)[C@H](O)[C@@H](C)O2)[C@H](O)[C@@H](C)O1 (some centres undefined)	Marburg entry inconclusive
CC[C@@H]1OC(=O)[C@@H](C)[C@H](O[C@H]2C[C@@](C)(OC)[C@@H](O)[C@H](C)O2)C(C)[C@H](O[C@H]2O[C@@H](C)C[C@@H](N(C)C)[C@@H]2O)[C@@](C)(O)C[C@H](C)C(=O)[C@@H](C)[C@H](O)[C@@]1(C)O (some centres undefined)	Marburg entry inconclusive
COc1cc(NCc2ccc3nc(N)nc(N)c3c2C)cc(OC)c1OC	LASV entry inh inconclusive, Marburg entry 4.47µM
Cc1cc2oc(=O)cc(-c3ccccc3)c2c(C)c1-c1ccc(CO)cc1	LASV entry inh 11µM
O=C(Nc1ccc(Cl)cc1)Nc1ccc(Cl)c(C(F)(F)F)c1	LASV entry inh 14.1µM, Marburg entry 11.2µM
Clc1ccc(Cn2c(CN3CCCC3)nc3ccccc32)cc1	none
CC(C)(C)NCC(O)c1ccc(O)c(CO)n1 (centres undefined)	none
O=c1cc(-c2ccccc2Cl)oc2c([N+](=O)[O-])ccc(O)c12	none
O=C(NCC1Cc2cc(F)cc(-c3cnccn3)c2O1)c1cccc(Cl)c1 (centres undefined)	none
